Screens: PubChem, National Center for Advancing Translational Sciences (NCATS)
Hits are enriched below; roughly 1.4% of the tested compounds scored in any of these assays.
NS1 function inh = inhibitors of influenza NS1 protein function; Potency, µM (top dose mostly 46.1 µM), without a hit: at the highest dose activity, positive = more growth; 0.4% of 270,000 active; AID 2326; also: potency is read from the fitted curve at half-maximal effect; actives are rising curves; nearly all actives have a fitted effect of over 50% in size
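Read-out: OD600 growth recovery of NS1-expressing budding yeast. Cells grown overnight at 30C in -URA glucose medium, washed, resuspended and diluted 1:100 in 2% galactose assay medium, pH 6.0. Same strain lacking NS1 served as positive control.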
AmpC detergent = inhibitors of E. coli AmpC beta-lactamase with detergent. Potency, µM (series often up to 114 µM), for the others: at the top dose activity change, negative = inhibition, hits mostly inhibitors. AID 485294. 0.041% of 370,000 active. P00811. AmpC hydrolysis of nitrocefin, absorbance 480 nm, 0.01% Triton; active = well fitted curve in the direction sought with a large enough effect; inconclusive = small, poorly fitted or top-dose-only effect, or another doubt; inactive = no such curve, though single readings can be large; an effect the other way counts as inactive or inconclusive;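 also: potency is read from the fitted curve at half-maximal effect; 0% = no-compound wells and -100% = no-enzyme wells; nearly all actives have a fitted effect of over 25% in size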
Target sequence (P00811 whole entry, looked up): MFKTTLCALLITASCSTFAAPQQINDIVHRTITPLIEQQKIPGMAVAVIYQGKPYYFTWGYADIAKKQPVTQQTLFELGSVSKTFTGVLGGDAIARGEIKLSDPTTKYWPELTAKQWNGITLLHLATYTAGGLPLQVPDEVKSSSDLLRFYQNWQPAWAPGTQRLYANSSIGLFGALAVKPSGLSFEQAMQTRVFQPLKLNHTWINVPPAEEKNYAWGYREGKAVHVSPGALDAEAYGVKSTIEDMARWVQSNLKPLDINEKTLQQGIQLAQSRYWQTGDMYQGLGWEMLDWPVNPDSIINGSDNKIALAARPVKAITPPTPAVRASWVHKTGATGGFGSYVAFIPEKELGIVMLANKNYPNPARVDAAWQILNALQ
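AmpC (5.3 nM in the dispensed reagent) in 20 mM phosphate pH 7.0 with 0.01% (detergent screen) or 0.0001% Triton X-100 was preincubated with compounds for 15 min at room temperature. Nitrocefin was then added from an 800 uM solution, and hydrolysis was followed at 480 nm.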
SARS PLpro yeast = SARS-CoV PLP inhibition in yeast | S. cerevisiae expressing SARS-CoV PLpro, growth rescue | Potency, µM (doses to about 32.9 µM), inactives show at the highest dose activity, positive = growth rescue, actives largely listed as activators | 0.19% of 330,000 active | AID 485353; also: potency is read from the fitted curve at half-maximal effect; 0% is about no effect; nearly all actives have a fitted effect of over 55% in size
Giardia FBPA inh = blocks Giardia fructose-bisphosphate aldolase activity | A8B2U2 | purified Giardia FBPA | Potency, µM (top dose mostly 59.6 µM), without a hit: at the highest dose activity, negative = inhibition, actives largely listed as inhibitors | 0.71% of 290,000 active; active = well fitted curve in the direction sought with a large enough effect; inconclusive = small, poorly fitted or top-dose-only effect, or another doubt; inactive = no such curve, though single readings can be large; an effect the other way counts as inactive or inconclusive; also: potency is read from the fitted curve at half-maximal effect; % is scaled to controls: 0 for no effect and ±100 for the full control effect; nearly all actives have a fitted effect of over 55% in size
Target sequence (A8B2U2 whole entry, looked up): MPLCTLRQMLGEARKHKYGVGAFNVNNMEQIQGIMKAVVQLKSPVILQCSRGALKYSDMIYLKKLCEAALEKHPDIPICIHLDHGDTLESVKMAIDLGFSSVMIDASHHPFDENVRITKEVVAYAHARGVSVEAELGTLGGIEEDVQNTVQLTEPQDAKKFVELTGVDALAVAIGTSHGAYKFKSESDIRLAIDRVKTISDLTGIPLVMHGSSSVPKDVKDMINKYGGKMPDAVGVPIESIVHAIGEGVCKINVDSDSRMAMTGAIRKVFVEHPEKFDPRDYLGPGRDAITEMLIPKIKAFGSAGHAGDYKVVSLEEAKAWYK
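40 nM FBPA preincubated 10 min at RT with compound (up to 57.5 uM final), then substrate plus GAPDH/TPI/NAD/arsenate coupling and diaphorase/resazurin added. Fluorescence read after 20 min at RT, 525/598 nm.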
AmpC inh no detg = AmpC beta-lactamase inhibition without detergent | P00811 | AmpC nitrocefin hydrolysis, absorbance 480 nm, 0.0001% Triton | Potency, µM (highest dose often 57.1 µM), for inactives: top-dose activity change, negative = inhibition, most hits filed as inhibitors | 0.52% of 330,000 active; active = well fitted curve in the direction sought with a large enough effect; inconclusive = small, poorly fitted or top-dose-only effect, or another doubt; inactive = no such curve, though single readings can be large; an effect the other way counts as inactive or inconclusive;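 also: potency is read from the fitted curve at half-maximal effect; plate controls were no compound for no effect and no enzyme for full effect; nearly all actives have a fitted effect of over 20% in size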
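AmpC (5.3 nM in the dispensed reagent) in 20 mM phosphate pH 7.0 with 0.01% (detergent screen) or 0.0001% Triton X-100 was preincubated with compounds for 15 min at room temperature. Nitrocefin was then added from an 800 uM solution, and hydrolysis was followed at 480 nm.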
Flu NS1 inh = influenza NS1 function inhibition validation; shares compounds with NS1 function inh; influenza NS1 function cell assay, 15-point titration; activity change, negative = inhibition, % at 32.9 µM; 1,400 tested, under 10 active; AID 492980; also: 0% is about no effect
Flu PR8 replic = influenza virus titer reduction, NS1 project. shares compounds with NS1 function inh. MDCK infected influenza A/PR/8/34, virus titer TCID50; active compounds read low. virus titer (log TCID50), log10 TCID50 at 5 µM. 30% of 95 active. AID 504647; call rule not given here
Active calls of the source: *; ? = inconclusive; nt = not tested or not shown; ! = not active in a repeat; [ ] = dose if it differs, or a comment. Unless noted, calls follow the shape of the full dose curve.

SMILES	NS1 function inh	AmpC detergent	SARS PLpro yeast	Giardia FBPA inh	AmpC inh no detg	Flu NS1 inh	others
Cc1cc(C)cc(NC(=O)C2C3C=CC4(O3)C2C(=O)N(CCCN2CCCC2)C4C(=O)NC2CCCC(C)C2C)c1 (stereo not given)	1%	2%	-5%	1%	65%	nt
COc1cccc(/C=N/NC(=O)c2nc(-c3ccccc3)cc(-c3ccccc3)n2)c1	?	5%	6%	-2%	-33%	-26
COc1cc2nc(N3CCN(C(=O)C4COc5ccccc5O4)CC3)nc(N)c2cc1OC (stereo not given)	35µM*!	-5%	-4%	-3%	129%	-33
N#CCCn1cc(C(CC(=O)c2ccc(Br)cc2)C(=O)O)c2ccccc21 (stereo not given)	8.9µM*	-1%	11%	10%	-45%	17
COc1cc(NS(=O)(=O)c2ccc(NC(=O)COc3cccc(C)c3)cc2)nc(OC)n1	?	-15%	2%	-14%	?	nt
C/C(N[C@@H]1CSCC1O)=C1/C(=O)CC2[C@@H]1C2(C)C (stereo not given in full)	nt	nt	nt	-10%	nt	nt
Cc1nc(NC(=O)c2ccccc2)sc1C	-14%	?	-3%	-11%	-15%	nt
O=C(CSc1ccc2nnc(-c3cccnc3)n2n1)N1CCc2ccccc21	-6%	?	-4%	7%	-8%	nt
CCOc1ccc(N2C(=O)CC(Sc3nc(C)cc(C)c3C#N)C2=O)cc1 (stereo not given)	13µM*	-1%	2%	12%	11%	16
CCC(=O)N1CCCc2cc(S(=O)(=O)N3CCC(C(=O)Nc4cccc(Cl)c4)CC3)ccc21	nt	-8%	nt	nt	nt	nt
Cc1cccc(C)c1NC(=O)COC(=O)C1CC(=O)N(Cc2ccccc2)C1 (stereo not given)	7%	2%	-1%	1%	-22%	nt
COc1ccc(NC(=O)c2cccc(Oc3ccc([N+](=O)[O-])cc3Cl)c2)cc1	?	?	-8%	-7%	2.5µM*	nt
COc1cccc(/C=C/C(=O)c2ccc[nH]2)c1	-24%	-12%	-23%	-13%	-32%	nt
COc1ccc(CCNC(=O)c2ccc3c(c2)N(Cc2ccccc2)C(=O)c2ccccc2S3=O)cc1OC (stereo not given)	nt	-17%	nt	nt	nt	nt
O=C(Nc1ccc(O)cc1)C1CC=CCC1 (stereo not given)	13µM*	0%	3%	?	-28%	9
Cc1cccc(N=C(NO)c2nonc2N)c1	1%	-7%	10%	-5%	-15%	nt
Cc1ccc(S(=O)(=O)n2nc(C)cc2N)cc1	22µM*	0%	1%	2%	-2%	3
Clc1ccc(/C=N/N2CCN(Cc3ccccc3Cl)CC2)cc1	nt	-15%	0%	0%	-19%[11.4 µM]	nt
COc1cc(C2CC(=O)N3CN(Cc4ccco4)CSC3=C2C#N)ccc1OCc1ccccc1 (stereo not given)	-13%	?	0%	?	-5%	nt
S=c1c2c(nc3nc[nH]n13)CCC2	-9%	-8%	-7%	2.5µM*	-7%	nt
N#C/C(=C\Nc1ccccn1)S(=O)(=O)c1ccc(Cl)cc1	7%	8%	0%	-14%	-18%	nt
COCCN(C(=O)CSc1nc2ccccc2c(=O)n1CC(C)C)c1c(N)n(Cc2ccccc2)c(=O)[nH]c1=O	nt	-1%	-1%	17%	74%	nt
Cc1c(Cl)c([N+](=O)[O-])nn1CC(=O)N1CCCC1	?	-13%	24%	6%	5%	6
O=C(Nc1nc2ccccc2n1CCN1CCOCC1)c1ccccc1	-4%	?	-4%	-4%	0%	nt
COc1cccc(N2C(=O)CC(Nc3ccc(N4CCOCC4)cc3)C2=O)c1 (stereo not given)	9%	-5%	-3%	-24%	-44%	nt
SMILES	NS1 function inh	AmpC detergent	SARS PLpro yeast	Giardia FBPA inh	AmpC inh no detg	Flu NS1 inh	others
Cc1nn(C)c(Oc2cccc(Cl)c2)c1C#N	nt	-11%	0%	-1%	-2%	nt
Cc1ccc(N(CC(=O)Nc2cccc(C)c2)S(=O)(=O)c2cccc3nonc23)cc1	7.1µM*	24%	-6%	-26%	-12%	-14	Flu PR8 replic=8.3
Cc1cc(C)c2nc(N3CCN(C)CC3)c(C#N)cc2c1	6.3µM*	-1%	-4%	-5%	-8%	-24
COc1ccc(C(C)=O)cc1CSc1nnc(-c2ccc(Cl)cc2)n1-c1ccccc1	1µM*	-3%	6%	2%	49%	?
CCOC(=O)C1=C(c2ccccc2)N=c2s/c(=C\c3cc(OC)c(OC)c(OC)c3)c(=O)n2C1c1cccs1 (stereo not given)	22µM*	4%	13%	-7%	-10%	14
COC(=O)c1ccc(NC(=O)C2CCN(C(=O)c3cc(OC)c(OC)c(OC)c3)CC2)cc1	-5%	?	6%	2%	-1%	nt
O=C(c1cc(-c2ccncc2)nc2ccccc12)N1CCN(c2ccc(N3CCOCC3)nn2)CC1	?	2%	9%	-1%	106%	-33
Cc1ccc(-n2c(O)c(/C=N/Nc3ccc(S(=O)(=O)N4CCOCC4)cc3[N+](=O)[O-])c3ccccc3c2=O)c(C)c1	2.5µM*	?	-9%	-10%	-10%	34
CCc1ccc(NC(=O)CSc2nc(-c3ccccc3)c(C#N)c(=O)[nH]2)cc1	nt	15%	nt	nt	nt	nt
COc1ccccc1NC(=O)CC(=O)CSc1nnc(-c2ccc(C)cc2)n1-c1ccccc1	14µM*	2%	10%	5%	1%	8
C#CCn1c(=NC(=O)c2cc(Cl)sc2Cl)sc2cc(S(N)(=O)=O)ccc21	10µM*	0%	12%	-4%	-12%	17
c1ccc(Cc2nnc3n2CCCCC3)cc1	5%	-1%	-2%	1%	-15%	nt
CCOc1ccc(NC(=S)NC(=O)/C=C/c2ccc(OC)c(OC)c2)c([N+](=O)[O-])c1	4µM*	11%	-1%	nt	-37%	-23
Cc1cc(N2CCOCC2)nc2ccc(NC(=O)CCC(=O)N3CCC(C)CC3)cc12	5.6µM*	9%	-1%	?	0%	?
CC(=O)Cc1nsc(NC(=O)c2ccc(-c3ccc(Cl)cc3Cl)o2)n1	3%	-10%	9%	-13%	-23%	nt
O=C(NCc1ccccc1OC(F)(F)F)C1CCC(=O)N(C2CC2)C1 (stereo not given)	-2%	1%	3%	nt	-6%	nt
O=C(c1cc2ccccc2o1)N1CCN(S(=O)(=O)c2cccs2)CC1	10µM*	1%	8%	1%	-5%	14
COc1ccc(CN2C(=O)CC(=O)NC2=O)cc1	3.5µM*	?	0%	11%	-24%	26
COC(=O)C1=C(c2cccc(OCc3ccccc3)c2)C[C@@H]2CC[C@H]1N2C(=O)NCc1cccc(F)c1	nt	-1%	0%	nt	-12%	nt
COc1ccc(-c2cn[nH]c2N)c(OC)c1	8.9µM*	-6%	-7%	?	79%	1
COc1ccc(-c2cc(=Nc3c(C)n(C)n(-c4ccccc4)c3=O)c3ccccc3o2)cc1	nt	9%	-7%	-17%	-8%	nt
